Test results published in the supplement of paper PMC13380429.

Test system: Vero E6 infected with SARS-CoV-2
Assay: inhibition of SARS-CoV-2 cytopathic effect; higher = more antiviral protection, active = above 15
Details: 48 h

Measured: inhibition of SARS-CoV-2 cytopathic effect

CC(C)(C)c1ccc(S(=O)(=O)Nc2ccc(Cl)cc2C(=O)c2cc[n+]([O-])cc2)cc1 [vercirnon]
inactive: 1 nM 1.28% | 8.33 nM 1.21% | 100 nM 2.63% | 833.33 nM 4.3% | 10000 nM 1.46%

CCN(CC)CCOC(=O)c1ccc(N)cc1 [procaine]
inactive: 1 nM -1.32% | 8.33 nM -0.89% | 100 nM -0.82% | 833.33 nM -1.72% | 10000 nM -0.17%

CC[C@H](C)[C@H](N)C(=O)O [isoleucine]
inactive: 1 nM -1.51% | 8.33 nM -4.12% | 100 nM -0.12% | 833.33 nM 0.05% | 10000 nM 1.97%

Cc1nnc2ccc(-c3cccc(C(F)(F)F)c3)nn12
inactive: 1 nM -0.37% | 8.33 nM 3.68% | 100 nM 2.78% | 833.33 nM 1.93% | 10000 nM 2.16%

O=C(C=Cc1ccccc1)NC(NC(=S)Nc1ccc(Cl)cc1)C(Cl)(Cl)Cl (stereo not given)
inactive: 1 nM 0.51% | 8.33 nM 0.81% | 100 nM -4.17% | 833.33 nM -1.91% | 10000 nM -5.67%

O=C(Nc1cc(C(F)(F)F)ccc1O)Nc1cc(C(F)(F)F)ccc1O
inactive: 1 nM -2.23% | 8.33 nM 2.44% | 100 nM 6.17% | 833.33 nM -1.82% | 10000 nM -0.23%

CC(C)CC(=O)N[C@H](C(=O)N[C@H](C(=O)N[C@@H](CC(C)C)[C@@H](O)CC(=O)N[C@@H](C)C(=O)N[C@@H](CC(C)C)[C@@H](O)CC(=O)O)C(C)C)C(C)C [pepstatin]
inactive: 1 nM 1.4% | 8.33 nM 0.77% | 100 nM -0.17% | 833.33 nM -1.52% | 10000 nM -4.53%

C[N+](C)(C)CC(O)CC(=O)[O-] (stereo not given) [carnitine-(D/L)]
inactive: 1 nM -1.88% | 8.33 nM -0.98% | 100 nM 0.43% | 833.33 nM 3.52% | 10000 nM 5.12%

C[C@]12CC[C@H](O)C[C@H]1CC[C@@H]1[C@@H]2CC[C@]2(C)[C@@H](C3=CC(=O)OC3)CC[C@]12O [digitoxigenin]
inactive: 1 nM -1.6% | 8.33 nM -1.96% | 100 nM -11.8% | 833.33 nM -13.3% | 10000 nM -19.4%

OCCN1C[C@H](O)[C@@H](O)[C@H](O)[C@H]1CO [miglitol]
inactive: 1 nM -4.01% | 8.33 nM -3.41% | 833.33 nM -3.71% | 10000 nM -4.78%
active: 100 nM 52.1%

Nc1c(-c2cccc(C(F)(F)F)c2)nsc1C(=O)O [amflutizole]
inactive: 1 nM -1.13% | 8.33 nM 0.29% | 100 nM -1.28% | 833.33 nM 0.87% | 10000 nM 1.39%

COc1cccc(-c2cc(=O)c3ccccc3o2)c1N
inactive: 1 nM 1.12% | 8.33 nM -3.81% | 100 nM -0.32% | 833.33 nM -3.58% | 10000 nM -5.22%

CC(C)(C)C(=O)OCOC(=O)[C@@H]1N2C(=O)[C@@H](/N=C/N3CCCCCC3)[C@H]2SC1(C)C [pivmecillinam]
inactive: 1 nM 1.02% | 8.33 nM 0.8% | 100 nM -0.38% | 833.33 nM -0.99% | 10000 nM 0.82%

CCCCCCCCCC(=O)O[C@H]1CC[C@H]2[C@@H]3CCC4=CC(=O)CC[C@@H]4[C@H]3CC[C@]12C [Nandrolone decanoate]
inactive: 1 nM 0.16% | 8.33 nM 0.18% | 100 nM -0.72% | 833.33 nM 0.02% | 10000 nM -4.93%

C#C[C@]1(O)CC[C@H]2[C@@H]3CCC4=CC(=O)CCC4=C3C=C[C@@]21CC [gestrinone]
inactive: 1 nM 1.67% | 8.33 nM 0.8% | 100 nM 4.87% | 833.33 nM 3.58% | 10000 nM 5.58%

CCCCC/C=C\C=C\CCCCCCCCC(=O)O [trans-10,cis-12-conjugated-linoleic-acid]
inactive: 1 nM -0.53% | 8.33 nM -2.2% | 100 nM -2.88% | 833.33 nM -2.64% | 10000 nM 7.84%

Fc1ccc(-c2nc3n(c2-c2ccncc2)CCS3)cc1
inactive: 1 nM 1.58% | 8.33 nM -0.78% | 100 nM -1.15% | 833.33 nM -1.03% | 10000 nM -1.09%

Cc1nc[nH]c1CCN [4-methylhistamine]
inactive: 1 nM -0.91% | 8.33 nM -0.74% | 100 nM -0.39% | 833.33 nM -2.08% | 10000 nM 0%

C[n+]1cc2c3c(ccc2c2ccc4cc5c(cc4c21)OCO5)OCO3 [sanguinarium-chloride]
inactive: 1 nM 0.27% | 8.33 nM 0.22% | 100 nM -1.52% | 833.33 nM 2.52% | 10000 nM -25.4%

Cc1cc(C#N)cc(C)c1Oc1nc(Nc2ccc(C#N)cc2)nc(N)c1Br [etravirine]
inactive: 1 nM -0.95% | 8.33 nM -0.81% | 100 nM -2.15% | 833.33 nM -5.24% | 10000 nM -2.04%

O=C(O)Cn1nnc(-c2cc(N3CCC(Oc4cc(F)ccc4Br)CC3)no2)n1
inactive: 1 nM -0.51% | 8.33 nM -0.71% | 100 nM 1.39% | 833.33 nM -0.54% | 10000 nM 1.73%

C[C@H](Cc1ccc2c(c1)OC(C(=O)O)(C(=O)O)O2)NC[C@H](O)c1cccc(Cl)c1
inactive: 1 nM 0.95% | 8.33 nM 3.71% | 100 nM -1.72% | 833.33 nM -1.35% | 10000 nM 2.18%

CC1(C)CCC[C@]2(C)[C@H]3CC(=O)O[C@]3(C)CC[C@@H]12 [Sclareolide (Norambreinolide)]
inactive: 1 nM -2.36% | 8.33 nM 3.53% | 100 nM 6.06% | 833.33 nM 2.01% | 10000 nM 1.5%

Cc1cc(O)c(C(C)C)cc1Cl [chlorothymol]
inactive: 1 nM 0.21% | 8.33 nM 0.56% | 100 nM 2.72% | 833.33 nM 0.49% | 10000 nM -5.16%

c1cc2c(cc1[C@H]1OC[C@H]3[C@@H]1CO[C@@H]3c1ccc3c(c1)OCO3)OCO2 [sesamin]
inactive: 1 nM -1.62% | 8.33 nM -0.09% | 100 nM -0.37% | 833.33 nM 0.48% | 10000 nM -1.08%

Cc1ccc2c(=O)c3ccccc3n(CCCN)c2c1C
inactive: 1 nM 3.67% | 8.33 nM 4.23% | 100 nM -0.41% | 833.33 nM 1.46% | 10000 nM -13.1%

CC(=O)Oc1ccccc1C(=O)Nc1ncc([N+](=O)[O-])s1 [nitazoxanide]
inactive: 1 nM 4.76% | 8.33 nM -3.73% | 100 nM -1.27% | 833.33 nM -0.63% | 10000 nM 8.82%

CCO[C@@H](Cc1ccc(OCCn2c(C)ccc2-c2ccc(SC)cc2)cc1)C(=O)O [saroglitazar]
inactive: 1 nM 1% | 8.33 nM -0.85% | 100 nM -1.26% | 833.33 nM 0.64% | 10000 nM 1.31%

C[C@]12CC[C@H](O)C[C@H]1CC[C@@H]1[C@@H]2CC[C@]2(C)[C@@](O)(c3ccoc3)CC[C@]12O [rostafuroxine]
inactive: 1 nM 3.43% | 8.33 nM -0.48% | 100 nM 1.69% | 833.33 nM -1.79% | 10000 nM -1.77%

C/C(=N\c1ccccc1N)c1c(C)cc(=O)n(O)c1O
inactive: 1 nM -2.19% | 8.33 nM -2.18% | 100 nM -1.91% | 833.33 nM 3.65% | 10000 nM 1.35%

C[C@H]1COc2c(C3(N)CC3)c(F)cc3c(=O)c(C(=O)O)cn1c23 [pazufloxacin]
inactive: 1 nM -5.2% | 8.33 nM -1.82% | 100 nM 2.15% | 833.33 nM 0.57% | 10000 nM -3.15%

O=C(c1cn(Cc2cncn2Cc2ccc(Br)cc2)cc1-c1cccc2ccccc12)N1CCOCC1
inactive: 1 nM -2.2% | 8.33 nM -3.17% | 100 nM -1.58% | 833.33 nM -0.44% | 10000 nM -3.78%

COc1cc2c(cc1O)CC[C@@H]1[C@@H]2CC[C@]2(C)[C@@H](O)CC[C@@H]12 [2-methoxyestradiol]
inactive: 1 nM -3.17% | 8.33 nM 0.66% | 100 nM -1.13% | 833.33 nM -1.83% | 10000 nM -4.59%

CCN(CC)S(=O)(=O)c1ccc(C(=O)O)cc1 [etebenecid]
inactive: 1 nM -3.2% | 8.33 nM 1.54% | 100 nM 0.48% | 833.33 nM 1.89% | 10000 nM 2.73%

O=C(O)/C=C/c1ccc(O)cc1 [naringeninic-acid]
inactive: 1 nM 1.32% | 8.33 nM -1.82% | 100 nM -12% | 833.33 nM -0.34% | 10000 nM -0.09%

COc1c(C)cnc(Cn2cc(C#CCC(C)(C)O)c3c(Cl)nc(N)nc32)c1C
inactive: 1 nM 2.11% | 8.33 nM 1.52% | 100 nM -1.98% | 833.33 nM 0.61% | 10000 nM -7.6%

CN(CCOc1ccc(NS(C)(=O)=O)cc1)CCc1ccc(NS(C)(=O)=O)cc1 [dofetilide]
inactive: 1 nM -2.98% | 8.33 nM -1.43% | 100 nM -1.55% | 833.33 nM -0.28% | 10000 nM -0.36%

Nc1nc(-c2nn(Cc3ccccc3F)c3ncccc23)ncc1C1CC1
inactive: 1 nM 1.54% | 8.33 nM 2.15% | 100 nM -0.39% | 833.33 nM -2.42% | 10000 nM -5.17%

Nc1cc(N2CCCCC2)nc(N)[n+]1[O-] [minoxidil]
inactive: 1 nM 0.37% | 8.33 nM 0.28% | 100 nM -0.2% | 833.33 nM 1.1% | 10000 nM -0.33%

CCc1cccc(N(C)C(=N)Nc2cccc3ccccc23)c1 [aptiganel]
inactive: 1 nM 1.52% | 8.33 nM 1.91% | 100 nM 1.39% | 833.33 nM -2.33% | 10000 nM -4.82%
